Measurements: PubChem BioAssay AID847 (SRMLSC, 2007)
The whole screen tested about 41,000 compounds, of which about 190 (0.46%) were called active. Only a selection was taken, and actives are over-represented in it overall. Values without a mark were called inactive.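 Rule for the calls: active = viability at or below the median of all test compounds minus 3 SD, in both replicates if run twice (cut at about 45% in these data); inconclusive = duplicate replicates that disagree with each other; inactive = viability above that cutoff in every replicate.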

Test: SK-BR-3 proliferation inhibitors, primary screen, cell-based, human, 24 h (AID 847);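 note: 100% = median untreated cell wells and 0% = median positive control drug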
Details: SK-BR-3 viability, CellTiter-Glo ATP luminescence, at 10 µM, stronger effect = lower value

Question: With `Cc1ccc(C)c(NC(=O)C2CCCN2C(=O)OC(C)(C)C)c1` (stereo not given) as the molecule, how does the viability read?
Answer: 102%

Question: Which viability does the source give for `O=C(NC1CCCC1)c1ccc(Br)s1` here?
Answer: 90.4%

Question: With `CCc1ccccc1NC(=O)CSc1nnc([C@@H](NC(=O)OC(C)(C)C)C(C)CC)o1` (stereo not given in full) as the molecule, how does the viability read?
Answer: 89.6%

Question: For `CC(C)C(c1nnnn1CCc1ccccc1)N1CCN(C(=O)c2ccco2)CC1` (stereo not given), which viability is on record?
Answer: 102%

Question: With `CCOc1ccc2nc(NCCNS(=O)(=O)c3ccccc3)c(C#N)cc2c1` as the molecule, how does the viability read?
Answer: 73.4%

Question: Which viability does the source give for `C=CCNc1nnc(C)c2ccccc12` here?
Answer: 94.2%

Question: For `O=C(CSc1nnnn1-c1ccc2c(c1)CCC2)Nc1ccc2c(c1)OCCO2`, which viability is on record?
Answer: 86.1%

Question: For `Cc1cc(O)ccc1-c1cnc2ccccc2n1`, which viability is on record?
Answer: 92.4%

Question: With `COCCNC(=O)c1ccccc1-c1nc(-c2ccccc2Cl)no1` as the molecule, how does the viability read?
Answer: 94.6%

Question: For `CCOc1cccc(-c2nn3c(-c4ccccn4)nnc3s2)c1`, which viability is on record?
Answer: 116%

Question: For `Cc1cc(C)c2cc(CN(Cc3cccs3)Cc3nnnn3CC3CCCO3)c(=O)[nH]c2c1` (stereo not given), which viability is on record?
Answer: 83.1%

Question: With `CSCCC(Nc1nc2ccccc2s1)C(=O)O` (stereo not given) as the molecule, how does the viability read?
Answer: 81.1%

Question: Which viability does the source give for `COc1ccccc1-n1nnnc1S(=O)(=O)Cc1ccc(Cl)cc1` here?
Answer: 95.1%

Question: For `CCOC(=O)Cc1csc(NC(=O)CSc2nc(C)cc(=O)[nH]2)n1`, which viability is on record?
Answer: 43.4% (active)

Question: Which viability does the source give for `Cc1nc(NCCN)c(C#N)c2c1COC(C)(C)C2` here?
Answer: 85.4%

Question: Which viability does the source give for `Cc1ccc2c(c1)c1ncn(CCC3=CCCCC3)c(=O)c1n2C` here?
Answer: 85.3%

Question: For `CCOc1cc(/C=N/O)cc(Br)c1OC`, which viability is on record?
Answer: 90.1%

Question: Which viability does the source give for `c1ccc2c(NCC3CCCO3)nc(-c3ccncc3)nc2c1` (stereo not given) here?
Answer: 101%

Question: With `COc1ccc(C(=O)N2CCC(C(=O)Nc3cccc(C)c3)CC2)cc1OC` as the molecule, how does the viability read?
Answer: 106%

Question: For `Cc1ccccc1NC(=O)c1cnn(-c2ccccc2)c1NC(=O)c1ccco1`, which viability is on record?
Answer: 117%

Question: For `N=c1c2c3c(sc2ncn1N)CCCCC3`, which viability is on record?
Answer: 86%

Question: For `CC(C)OC(=O)c1sc2nc3c(cc2c1N)C(=O)CCC3`, which viability is on record?
Answer: 70.8%

Question: Which viability does the source give for `C=CCN1C(=O)C(O)(CC(=O)c2ccc(Cl)cc2)c2ccccc21` (stereo not given) here?
Answer: 86.7%

Question: With `COc1ccc(C(=O)Cn2nnc(-c3ccc(N4CCOCC4)cc3)n2)cc1OC` as the molecule, how does the viability read?
Answer: 88.3%

Question: With `COCCCNC(=O)COc1cc(C)c(Cl)c(C)c1` as the molecule, how does the viability read?
Answer: 104%

Question: With `c1ccc(-c2[nH]ncc2-c2nc3ccccc3[nH]2)cc1` as the molecule, how does the viability read?
Answer: 42.9% (active)

Question: With `Cc1cc(N2CCN(Cc3ccc4c(c3)OCO4)CC2)n2ncnc2n1` as the molecule, how does the viability read?
Answer: 88.1%

Question: For `c1nc(COc2nsnc2N2CCOCC2)cs1`, which viability is on record?
Answer: 90.4%

Question: With `CCOC(=O)C1CCCN(C(=O)c2cncc(Br)c2)C1` (stereo not given) as the molecule, how does the viability read?
Answer: 89.5%

Question: For `COc1ccc(OC)c(NC(=O)CSc2nc(N)c(-c3ccccc3)c(=O)[nH]2)c1`, which viability is on record?
Answer: 98.9%

Question: Which viability does the source give for `CCOC(=O)c1nc(N)sc1C(=O)OCC` here?
Answer: 82.9%

Question: With `Cc1ccc(NC(=O)Cn2nc(C)c3ccccc3c2=O)c(C)c1` as the molecule, how does the viability read?
Answer: 112%

Question: Which viability does the source give for `COC(=O)[C@H](CCSC)NC(=O)Nc1ccc(OC)cc1` here?
Answer: 86.4%

Question: Which viability does the source give for `CCCC(C)n1[nH]c(=O)c2c(C)cc(C)nc21` (stereo not given) here?
Answer: 87%

Question: With `CCCOc1ccc(CN(CCO)CCO)cc1C(=O)OC` as the molecule, how does the viability read?
Answer: 94.7%

Question: With `CN1CCN(C(=O)C2C3C=CC(C3)C2C(=O)O)CC1` (stereo not given) as the molecule, how does the viability read?
Answer: 109%

Question: For `CCOC(=O)c1sc(NC(=O)c2cc(S(=O)(=O)N3CCOCC3)ccc2C)nc1C`, which viability is on record?
Answer: 88.3%

Question: For `COc1cc(OC)cc(C(=O)NCCSCc2ccco2)c1`, which viability is on record?
Answer: 80.3%

Question: For `Cc1nc2nc(CSc3nc4ccccc4s3)cc(=O)n2[nH]1`, which viability is on record?
Answer: 94.5%

Question: For `OC(COc1ccccc1)Cn1cc(Br)cn1` (stereo not given), which viability is on record?
Answer: 74.7%

Question: With `Cc1nc(N2CCCC2C(=O)O)c2oc3ccccc3c2n1` (stereo not given) as the molecule, how does the viability read?
Answer: 101%

Question: Which viability does the source give for `O=S(=O)(NCCNS(=O)(=O)c1ccccc1)c1ccccc1` here?
Answer: 87.2%

Question: For `FC(F)(F)c1cccc(Nc2ncnc3ccccc23)c1`, which viability is on record?
Answer: 90.1%

Question: For `COC(=O)Nc1c(C)n(C)n(-c2ccccc2)c1=O`, which viability is on record?
Answer: 104%

Question: For `O=C(NCc1cccnc1)c1cn(-c2ccccc2)nc1-c1cccs1`, which viability is on record?
Answer: 74.3%

Question: For `CCCCOc1ccc(NC(=O)CSCC(=O)OCC)cc1`, which viability is on record?
Answer: 97.7%

Question: Which viability does the source give for `Cc1cc(C)n2nc(C(=O)Oc3ccc4c(c3)OCO4)nc2n1` here?
Answer: 86.1%

Question: Which viability does the source give for `CCOC(=O)[C@H]1CCC[C@@H](NS(=O)(=O)c2ccc(NC(C)=O)cc2)C1` here?
Answer: 73.8%

Question: For `O=C(Nc1ccon1)c1sc2ccccc2c1Cl`, which viability is on record?
Answer: 122%

Question: For `C#CCN1CC(C)/C(=N/O)CC1C` (stereo not given), which viability is on record?
Answer: 108%

Question: Which viability does the source give for `CCOC(=O)c1ccc(N2C(=O)CC(N3CC(C)OC(C)C3)C2=O)cc1` (stereo not given) here?
Answer: 82.9%

Question: With `CCOc1ccccc1N(CC(=O)Nc1ccccc1C(=O)OC)S(C)(=O)=O` as the molecule, how does the viability read?
Answer: 114%

Question: For `Cc1ccc(C(=O)CS(C)(=O)=O)cc1`, which viability is on record?
Answer: 90.6%

Question: Which viability does the source give for `Cc1nc2cc(-c3ccc(F)cc3)nn2c(N2CCOCC2)c1C` here?
Answer: 89.5%

Question: Which viability does the source give for `O=C(Cn1c(-c2ccc(Cl)cc2)noc1=O)N1CCN(c2ccccc2F)CC1` here?
Answer: 88.1%

Question: Which viability does the source give for `Cc1cc(=O)[nH]c(SCC(N)=O)c1C#N` here?
Answer: 121%

Question: For `Cc1nc2nc3c(cn2n1)C(=O)CC(c1ccccc1)C3` (stereo not given), which viability is on record?
Answer: 109%

Question: With `COc1ccc2[nH]c3ccc(OC)cc3c2c1` as the molecule, how does the viability read?
Answer: 89.2%

Question: For `CCc1nc2oc3ccccc3c(=O)c2c(=O)n1Cc1ccc(OC)cc1`, which viability is on record?
Answer: 84.3%

Question: For `COc1ccc(S(=O)(=O)N2CCOCC2)cc1C(=O)Nc1nc2ccccc2s1`, which viability is on record?
Answer: 87.8%
